Experimental data from PubChem BioAssay (NCATS).
Records with an inconclusive call do not appear. Active and inactive are the calls of the source. Unless noted, the call rests on the fitted dose curve; in most records, active means well fitted curve in the direction sought with a large enough effect; inconclusive means small, poorly fitted or top-dose-only effect, or another doubt; inactive means no such curve, though single readings can be large; an effect the other way counts as inactive or inconclusive.

What was measured:
[1] = AP1 Signaling Pathway (AID 357; active means well fitted curve in either direction with a large enough effect, not every such curve was filed as active;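 further: ME-180 reporter cells stimulated with EGF at its EC50 level; on the % scale 0 is the no-effect control and ±100 the full control effect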); settings: ME-180 AP-1-bla reporter, EGF-induced, beta-lactamase ratio, 5 h; at 17.2 µM (top of the series) unless noted
Summary of the method: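 A ratiometric CCF4 readout (405 nm excitation; 460 and 530 nm emission) quantified AP-1-driven beta-lactamase in ME-180 cells after 5 h with compound and EC50 EGF; AC50 values were derived for activators and inhibitors.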

[2] = molecular target: Cytochrome P450 1A2 (Homo sapiens) (UniProt P05177); assay: p450-cyp1a2 (AID 410; calls by dose curve; further: potency means the concentration at half of the fitted maximal effect;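 on activity change, negative = inhibition: -100% = full effect of reference inhibitor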)
Summary of the method: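 20nM CYP1A2 with 100uM Luciferin-ME (at Km) in 100mM KPO4; compound preincubated 10 min, NADPH regeneration added, 60 min at room temperature. Luciferin quantified by luminescence after detection reagent; normalized to 57 uM furafylline.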

[3] = Stat Signaling Pathway (AID 446; active means well fitted curve in either direction with a large enough effect, not every such curve was filed as active;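 further: ME-180 cervical cancer cells given 40 pM IL-6 alongside compound; SIE-controlled beta-lactamase reporter measured as 460/530 nm FRET emission ratio; on the % scale 0 is the no-effect control and ±100 the full control effect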); settings: ME-180 SIE beta-lactamase reporter, IL-6 stimulated, 5 h; at 17.2 µM (top of the series) unless noted
Summary of the method: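 Screening format detects activators and inhibitors alike: ME-180 SIE-bla cells stimulated at 40 pM IL-6 for 5 hrs with compound, then dual-emission beta-lactamase read at 405 nm excitation.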

[4] = molecular target: Glucocorticoid receptor (Homo sapiens) (UniProt P04150); assay: GR-GFP Redistribution (AID 450;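 active means compounds whose dose series gives a full or clear partial fitted curve of increased nuclear translocation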; further: potency means the concentration at half of the fitted maximal effect)
[5] = molecular target: Glucocorticoid receptor (Homo sapiens) (UniProt P04150); assay: GR-EFC Redistribution (AID 451; calls by dose curve; further: potency means the concentration at half of the fitted maximal effect); settings: CHO-K1 GR-EFC translocation, beta-gal luminescence, 2 h
Summary of the method: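 CHO-K1 cells expressing nuclear EA and GR-ED fragments of b-gal; compounds titrated up to 46 uM final, 2 h at 37 C. GR nuclear translocation read as complemented b-gal luminescence after 1 h RT detection.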

[6] = molecular target: Mitogen-activated protein kinase 10 (Mus musculus) (UniProt Q61831); assay: JNK3 AlphaScreen Assay (AID 530; active means well fitted curve in either direction with a large enough effect, not every such curve was filed as active;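 further: kinase came from lysate of stimulated human HepG2 cells; signal reports phosphorylation of biotinylated GST-cJun 1-79 at Ser73 with 10 µM ATP; on the % scale 0 is the no-effect control and ±100 the full control effect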)
Summary of the method: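 Pre-activated (IL-1β/TNFα) JNK3 in HepG2 lysates phosphorylates biotin-GST-cJun(1-79), 10 uM ATP; anti-phospho-cJun(Ser73) AlphaScreen read at room temperature, pH 7.6 Tris buffer. Compounds pre-incubated 15 min as titrations.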

[7] = molecular target: 3',5'-cyclic-AMP phosphodiesterase 4B (Homo sapiens) (UniProt Q07343); assay: qHTS Assay for Inhibitors of PDE-IV (AID 607; active means well fitted activation curve with a large enough effect in the main read-out, with a control signal flat, not every such curve was filed as active; further: % of control where 0% means no effect)
Summary of the method: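 The readout is membrane depolarisation from a cAMP-sensing CNG channel, detected with a potential dye at ex 535/em 590. Cells were HEK293-derived (endogenous PDE-IV) at 1000 cells/well, titrated up to 22.9 uM final.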

[8] = qHTS Assay for Identification of Small Molecule Antagonists for NFkB Signaling Pathway (AID 895; active means well fitted inhibition curve with a large enough effect in the signal ratio, with a control signal flat, not every such curve was filed as active; the % refers to the signal ratio; further: potency means the concentration at half of the fitted maximal effect)
Summary of the method: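 ME-180 NFkB-bla cells (beta-lactamase under NFkB response element), plated overnight, treated with compound then 10 pM TNF alpha (about EC50) for 5 hrs at 37 C. LiveBLAzer FRET read at 460/530 nm emission, 405 nm excitation.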

[9] = qHTS Assay for Identification of Small Molecule Agonists for Thrombopoietin (TPO) Signaling Pathway (AID 917); further: on the % scale 0 is the no-effect control and ±100 the full control effect
Summary of the method: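 Murine Ba/F3 cells expressing human TPO receptor and GPIIb-promoter luciferase, IL-3-starved overnight, given compound plus TPO at 26 pM (EC50). After 24 h at 37 C, 5% CO2, luminescence read.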

[10] = molecular target: Muscarinic acetylcholine receptor M1 (Rattus norvegicus) (UniProt P08482); assay: qHTS Assay for Antagonists of Acetylcholine Muscarinic M1 Receptor: Measurement of IP-One Response (AID 944); further: nearly all actives have a fitted effect of over 75% in size; further: potency means the concentration at half of the fitted maximal effect
Summary of the method: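 CHO cells stably expressing rat M1, pretreated 10 min with compound, then stimulated 30 min with carbachol at EC80 (200 nM) in LiCl-containing buffer pH 7.4; IP1 accumulation read by HTRF competition (665/620 nm).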

[11] = molecular target: Pyruvate kinase (Leishmania mexicana) (UniProt Q27686); assay: qHTS Validation Assay for Inhibitors of Leishmania Mexicana Pyruvate Kinase (AID 945);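 further: 0% = DMSO only neutral control wells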
Summary of the method: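 LmPYK E451W 0.2 nM; 0.5 mM PEP, 0.1 mM ADP, 7 mM MgCl2, 50 mM KCl, imidazole pH 7.2, 0.01% Tween 20, 0.05% BSA; 1 h RT; PKLight luminescence; DMSO-normalized.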

[12] = molecular target: Pyruvate kinase PKM (Homo sapiens) (UniProt P14618); assay: qHTS Assay for Activators of Human Muscle Pyruvate Kinase (AID 954; active means well fitted curve in the direction sought with a large enough effect, not every such curve was filed as active;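 further: 0% = uninhibited enzyme and -100% = no enzyme or full thiadiazolimine inhibition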)
Summary of the method: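 Reaction: 0.1 nM purified PKM2 with 0.5 mM phosphoenolpyruvate and 0.1 mM ADP, room temperature, 1 h. Readout: luciferase-based ATP luminescence after stop reagent. Activators judged against a 0.3 nM enzyme column.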

[13] = molecular target: Alpha-galactosidase A (Homo sapiens) (UniProt P06280); assay: Counterscreen for Glucocerebrosidase Inhibitors: qHTS Assay for Human alpha-Galactosidase at pH 4.5 (AID 992); further: 0% is about no effect
Summary of the method: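 Concentration-response curves (0.7 nM to 77 uM final) were modeled with the Hill equation to give AC50. Reactions: 2 nM enzyme, 80 uM fluorogenic alpha-galactoside, pH 4.5 citric acid buffer, 20 min, room temperature.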

[14] = molecular target: alpha-glucosidase (Oryza sativa, rice) (UniProt Q653V4); assay: Counterscreen for Glucocerebrosidase Inhibitors: qHTS Assay for Rice alpha-Glucosidase at pH 5.0 (AID 997);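 further: 0% = full activity with enzyme and -100% = basal without enzyme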
Summary of the method: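 Rice alpha-glucosidase (4 nM final) with 400 uM 4-methylumbelliferyl-alpha-D-glucopyranoside in citrate buffer pH 5.0, 20 min at room temperature, stopped at pH 10; fluorescence 365/440 nm, compounds 0.7 nM–77 uM, AC50 from Hill fits.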

[15] = qHTS Assay for Identification of Small Molecule Agonists for Hypoxia Response Element Signaling Pathway (AID 914; active means well fitted activation curve with a large enough effect in the signal ratio, with a control signal flat, not every such curve was filed as active; the % refers to the signal ratio; further: % of control where 0% means no effect); settings: ME-180 HRE-bla reporter, beta-lactamase ratio, CoCl2, 17 h; activation: stronger effect = higher value
Summary of the method: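 ME-180 cells carrying an HRE-driven beta-lactamase reporter were treated with compounds in a titration series plus an EC50 level of CoCl2 for 17 h at 37 degrees Celsius; CCF4 readout as the 460nm/530nm ratio gave AC50 values.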

[16] = NFAT Signaling Pathway (AID 444; active means well fitted curve in either direction with a large enough effect, not every such curve was filed as active); settings: Jurkat NFAT-bla M1, carbachol, beta-lactamase ratio, 5 h; at 17.2 µM (top of the series) unless noted
Summary of the method: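 Jurkat cells with NFAT-driven β-lactamase reporter and co-expressed M1 receptor, stimulated with carbachol (final 1 uM, ~EC50), compound titration, 5 h at 37 °C. CCF4 loaded 1 h at RT; 460/530 nm ratio gave %activity and AC50.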

[17] = molecular target: Cytochrome P450 3A4 (Homo sapiens) (UniProt P08684); assay: qHTS Assay for Inhibitors and Substrates of Cytochrome P450 3A4 (AID 884); further: on the % scale 0 is the no-effect control and ±100 the full control effect; nearly all actives have a fitted effect of over 50% in size
Summary of the method: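 20 nM human CYP3A4 with 25 uM Luciferin-PPXE (at KM) in 200 mM KPO4, preincubated 10 min with compound; NADPH regeneration started a 60 min RT reaction. Luciferin detected by luminescence, normalized to 57 uM ketoconazole as full inhibition.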

[18] = molecular target: Cytochrome P450 3A4 (Homo sapiens) (UniProt P08684); assay: qHTS Assay for Activators of Cytochrome P450 3A4 (AID 885); further: potency means the concentration at half of the fitted maximal effect; nearly all actives have a fitted effect of over 65% in size
Summary of the method: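 Steps: enzyme/substrate mix dispensed; compound added, 10 min RT; NADPH regeneration solution added, 60 min RT; luciferin detection buffer stops reaction; 20 min later luminescence measured.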

[19] = molecular target: Cytochrome P450 2D6 (Homo sapiens) (UniProt P10635); assay: qHTS Assay for Inhibitors and Substrates of Cytochrome P450 2D6 (AID 891); further: potency means the concentration at half of the fitted maximal effect; nearly all actives have a fitted effect of over 60% in size
Summary of the method: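 Human CYP2D6 (5 nM) with 30 uM Luciferin-ME EGE (at Km) in 100 mM KPO4, compound preincubated 10 min, then NADPH regeneration system for 60 min at room temperature. Luciferin read by luminescence; normalized to 1.43 uM quinidine.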

[20] = molecular target: Muscarinic acetylcholine receptor M1 (Rattus norvegicus) (UniProt P08482); assay: qHTS Assay for Antagonists of Acetylcholine Muscarinic M1 Receptor: Kinetic Measurement of Intracellular Calcium Response (AID 943); further: potency means the concentration at half of the fitted maximal effect; nearly all actives have a fitted effect of over 75% in size
Summary of the method: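 CHO cells expressing rat M1 receptor, Fluo-4 loaded, preincubated 10 min with compound, then stimulated with EC80 carbachol (100 nM final). Kinetic calcium fluorescence over 4 min; response taken as peak over basal signal.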

Sequence of Cytochrome P450 1A2 (Homo sapiens) (P05177 whole entry, looked up): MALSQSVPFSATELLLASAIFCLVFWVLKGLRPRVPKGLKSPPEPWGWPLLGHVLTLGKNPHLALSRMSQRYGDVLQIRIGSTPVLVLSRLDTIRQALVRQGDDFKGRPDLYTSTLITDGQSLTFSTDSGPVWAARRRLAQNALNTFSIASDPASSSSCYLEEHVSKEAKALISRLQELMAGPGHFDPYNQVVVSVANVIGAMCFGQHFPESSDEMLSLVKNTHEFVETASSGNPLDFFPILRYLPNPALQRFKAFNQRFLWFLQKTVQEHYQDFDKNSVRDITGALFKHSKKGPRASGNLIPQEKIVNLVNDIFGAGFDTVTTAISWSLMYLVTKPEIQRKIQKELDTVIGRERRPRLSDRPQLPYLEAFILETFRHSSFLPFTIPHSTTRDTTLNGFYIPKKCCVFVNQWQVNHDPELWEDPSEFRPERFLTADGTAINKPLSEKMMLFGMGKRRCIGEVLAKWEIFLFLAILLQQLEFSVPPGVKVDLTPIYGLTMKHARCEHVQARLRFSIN
Sequence of Glucocorticoid receptor (Homo sapiens) (P04150 whole entry, looked up, the tested form may be a part): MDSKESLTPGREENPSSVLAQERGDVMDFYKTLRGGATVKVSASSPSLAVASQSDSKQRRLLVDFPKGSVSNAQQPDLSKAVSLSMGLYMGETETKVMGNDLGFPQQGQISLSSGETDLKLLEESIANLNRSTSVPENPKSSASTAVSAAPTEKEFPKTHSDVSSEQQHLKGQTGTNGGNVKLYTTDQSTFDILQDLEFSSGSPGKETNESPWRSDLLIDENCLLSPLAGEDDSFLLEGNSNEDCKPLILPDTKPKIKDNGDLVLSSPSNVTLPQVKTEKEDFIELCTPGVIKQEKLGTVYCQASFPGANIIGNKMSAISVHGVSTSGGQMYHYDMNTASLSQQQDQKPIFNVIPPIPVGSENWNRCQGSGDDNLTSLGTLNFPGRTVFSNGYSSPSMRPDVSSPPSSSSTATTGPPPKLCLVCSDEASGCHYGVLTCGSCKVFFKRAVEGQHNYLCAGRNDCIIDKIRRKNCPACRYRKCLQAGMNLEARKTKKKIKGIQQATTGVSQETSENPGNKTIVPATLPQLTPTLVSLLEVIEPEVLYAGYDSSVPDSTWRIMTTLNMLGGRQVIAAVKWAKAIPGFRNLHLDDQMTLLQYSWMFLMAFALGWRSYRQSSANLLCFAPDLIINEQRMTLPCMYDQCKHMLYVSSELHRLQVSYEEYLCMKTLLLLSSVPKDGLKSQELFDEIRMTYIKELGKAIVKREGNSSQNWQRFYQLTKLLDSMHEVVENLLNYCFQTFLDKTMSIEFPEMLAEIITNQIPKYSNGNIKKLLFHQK
Sequence of Muscarinic acetylcholine receptor M1 (Rattus norvegicus) (P08482 whole entry, looked up): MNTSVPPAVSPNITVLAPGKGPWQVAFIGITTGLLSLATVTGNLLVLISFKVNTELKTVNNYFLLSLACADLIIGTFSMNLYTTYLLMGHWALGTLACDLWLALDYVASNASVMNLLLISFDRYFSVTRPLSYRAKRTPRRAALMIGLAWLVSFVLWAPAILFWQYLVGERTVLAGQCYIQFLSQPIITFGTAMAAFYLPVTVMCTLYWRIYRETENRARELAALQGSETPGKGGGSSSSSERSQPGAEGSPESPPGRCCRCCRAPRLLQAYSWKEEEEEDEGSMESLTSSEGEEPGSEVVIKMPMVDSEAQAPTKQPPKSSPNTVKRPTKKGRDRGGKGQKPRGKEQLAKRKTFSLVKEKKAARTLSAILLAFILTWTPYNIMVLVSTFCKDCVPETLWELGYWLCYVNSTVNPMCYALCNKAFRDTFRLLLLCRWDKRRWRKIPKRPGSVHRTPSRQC
Sequence of Alpha-galactosidase A (Homo sapiens) (P06280 whole entry, looked up): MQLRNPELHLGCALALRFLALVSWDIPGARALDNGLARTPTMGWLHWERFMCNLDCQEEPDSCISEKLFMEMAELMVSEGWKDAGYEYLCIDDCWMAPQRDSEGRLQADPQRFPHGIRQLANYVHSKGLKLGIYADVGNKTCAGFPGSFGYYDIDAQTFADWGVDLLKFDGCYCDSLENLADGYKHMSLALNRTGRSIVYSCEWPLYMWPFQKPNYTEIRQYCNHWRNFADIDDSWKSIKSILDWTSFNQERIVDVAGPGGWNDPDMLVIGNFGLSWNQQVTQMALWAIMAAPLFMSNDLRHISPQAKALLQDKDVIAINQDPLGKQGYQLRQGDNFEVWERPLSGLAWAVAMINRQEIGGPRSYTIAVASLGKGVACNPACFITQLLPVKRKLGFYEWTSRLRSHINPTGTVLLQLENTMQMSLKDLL
Sequence of Pyruvate kinase PKM (Homo sapiens) (P14618 whole entry, looked up): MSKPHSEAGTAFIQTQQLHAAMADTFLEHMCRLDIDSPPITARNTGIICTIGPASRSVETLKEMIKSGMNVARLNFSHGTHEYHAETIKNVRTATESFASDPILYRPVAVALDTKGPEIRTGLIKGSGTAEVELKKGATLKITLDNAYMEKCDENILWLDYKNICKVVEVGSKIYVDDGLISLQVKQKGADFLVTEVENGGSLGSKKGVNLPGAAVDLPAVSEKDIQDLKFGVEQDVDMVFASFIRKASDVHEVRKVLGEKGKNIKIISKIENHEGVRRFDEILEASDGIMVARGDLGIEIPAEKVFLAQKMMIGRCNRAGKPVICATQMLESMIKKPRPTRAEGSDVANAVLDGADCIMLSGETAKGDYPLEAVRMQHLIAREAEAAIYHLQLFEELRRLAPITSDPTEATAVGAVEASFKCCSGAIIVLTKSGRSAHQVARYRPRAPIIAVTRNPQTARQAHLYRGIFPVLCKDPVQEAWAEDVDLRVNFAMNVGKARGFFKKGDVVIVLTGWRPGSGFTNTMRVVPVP
Sequence of Pyruvate kinase (Leishmania mexicana) (Q27686 2-499 E452W): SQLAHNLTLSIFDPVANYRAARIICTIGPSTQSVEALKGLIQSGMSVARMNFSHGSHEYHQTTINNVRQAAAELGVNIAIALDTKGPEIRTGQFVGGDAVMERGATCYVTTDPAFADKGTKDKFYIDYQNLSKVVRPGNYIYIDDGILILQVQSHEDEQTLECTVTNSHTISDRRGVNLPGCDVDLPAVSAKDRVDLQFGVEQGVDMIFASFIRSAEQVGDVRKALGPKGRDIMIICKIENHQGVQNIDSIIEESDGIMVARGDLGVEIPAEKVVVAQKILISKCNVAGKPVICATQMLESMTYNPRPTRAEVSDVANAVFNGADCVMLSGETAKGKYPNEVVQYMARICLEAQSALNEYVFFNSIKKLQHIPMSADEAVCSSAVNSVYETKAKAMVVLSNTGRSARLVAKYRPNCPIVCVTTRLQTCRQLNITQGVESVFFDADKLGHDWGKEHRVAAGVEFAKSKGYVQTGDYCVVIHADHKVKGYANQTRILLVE
Sequence of 3',5'-cyclic-AMP phosphodiesterase 4B (Homo sapiens) (Q07343 whole entry, looked up): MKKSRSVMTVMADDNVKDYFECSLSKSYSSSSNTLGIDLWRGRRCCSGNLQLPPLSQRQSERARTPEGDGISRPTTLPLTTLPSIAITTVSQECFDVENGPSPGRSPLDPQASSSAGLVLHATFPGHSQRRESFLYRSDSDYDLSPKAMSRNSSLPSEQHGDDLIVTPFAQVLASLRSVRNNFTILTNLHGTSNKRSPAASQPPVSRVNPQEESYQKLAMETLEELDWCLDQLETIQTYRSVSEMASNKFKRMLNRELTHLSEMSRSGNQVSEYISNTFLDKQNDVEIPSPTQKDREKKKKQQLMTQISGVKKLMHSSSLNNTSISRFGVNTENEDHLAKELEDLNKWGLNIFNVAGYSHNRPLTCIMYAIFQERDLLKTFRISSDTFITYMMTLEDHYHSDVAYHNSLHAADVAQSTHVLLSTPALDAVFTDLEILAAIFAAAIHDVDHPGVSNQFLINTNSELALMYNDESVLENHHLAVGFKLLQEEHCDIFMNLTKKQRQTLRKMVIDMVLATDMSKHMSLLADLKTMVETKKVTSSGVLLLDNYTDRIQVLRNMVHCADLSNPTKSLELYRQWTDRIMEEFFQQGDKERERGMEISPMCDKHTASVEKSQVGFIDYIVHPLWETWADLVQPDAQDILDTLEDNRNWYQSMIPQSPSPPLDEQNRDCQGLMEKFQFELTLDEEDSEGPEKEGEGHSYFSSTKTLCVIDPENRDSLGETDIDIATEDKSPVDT
Sequence of Cytochrome P450 3A4 (Homo sapiens) (P08684 whole entry, looked up): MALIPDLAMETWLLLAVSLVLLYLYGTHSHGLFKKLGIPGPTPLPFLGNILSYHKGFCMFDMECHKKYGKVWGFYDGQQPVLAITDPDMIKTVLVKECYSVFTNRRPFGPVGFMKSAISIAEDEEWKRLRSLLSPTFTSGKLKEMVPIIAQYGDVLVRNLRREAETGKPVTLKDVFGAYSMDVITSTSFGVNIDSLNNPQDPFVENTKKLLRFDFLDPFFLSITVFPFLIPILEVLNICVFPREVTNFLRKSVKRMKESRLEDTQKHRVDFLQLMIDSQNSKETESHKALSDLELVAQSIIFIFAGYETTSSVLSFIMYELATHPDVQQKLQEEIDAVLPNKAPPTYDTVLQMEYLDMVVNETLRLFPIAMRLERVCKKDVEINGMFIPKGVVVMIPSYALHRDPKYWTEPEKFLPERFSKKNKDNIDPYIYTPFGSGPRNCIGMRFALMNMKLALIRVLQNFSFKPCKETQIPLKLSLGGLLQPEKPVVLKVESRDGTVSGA
Sequence of Cytochrome P450 2D6 (Homo sapiens) (P10635 whole entry, looked up): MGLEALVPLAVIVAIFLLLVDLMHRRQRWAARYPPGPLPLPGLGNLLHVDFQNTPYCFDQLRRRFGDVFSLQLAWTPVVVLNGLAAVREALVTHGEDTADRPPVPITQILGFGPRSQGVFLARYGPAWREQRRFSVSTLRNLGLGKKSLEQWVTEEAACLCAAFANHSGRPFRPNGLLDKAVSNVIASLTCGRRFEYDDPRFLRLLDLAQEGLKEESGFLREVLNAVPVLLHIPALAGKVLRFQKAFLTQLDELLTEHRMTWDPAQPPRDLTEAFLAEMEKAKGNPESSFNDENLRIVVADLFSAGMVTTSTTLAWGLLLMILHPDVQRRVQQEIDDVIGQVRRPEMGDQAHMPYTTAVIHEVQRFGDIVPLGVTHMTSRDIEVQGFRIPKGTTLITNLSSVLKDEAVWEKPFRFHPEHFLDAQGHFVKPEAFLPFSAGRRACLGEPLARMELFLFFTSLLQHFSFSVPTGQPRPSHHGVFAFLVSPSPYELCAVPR

C[C@@]12CCC(=O)C=C1CC[C@@H]1[C@@H]2[C@H](O)C[C@]2(C)[C@@H]1CC[C@]2(O)C(=O)COC(=O)CCC(=O)O
inactive: activity change, negative = inhibition [1] -0.329% [at 38 µM] | Potency [2] | activity, negative = inhibition [3] -14.6% [at 38 µM] | Potency [6] | Potency [7] | Potency [9] | Potency [10] | Potency [11] | outcome [12] | outcome [13] | outcome [14]
active: Potency [4] 0.112 µM | Potency [5] 1.12 µM | Potency [8] 0.224 µM

Cc1cc(-c2cc(C)c(O)c(C(C)(C)C)c2)cc(C(C)(C)C)c1O
active: Potency [2] 0.631 µM
inactive: activity change, negative = inhibition [1] -0.717% [at 7.69 µM] | activity, negative = inhibition [3] 14.1% [at 7.69 µM] | Potency [4] > 46 µM | Potency [5] > 9.22 µM | activity change, negative = inhibition [6] -3.71% [at 11.4 µM] | Potency [7] | activation [15] -9.94%

CCCCCCCCCCCCCCCCCCNC(=O)OC[C@@H](COP(=O)([O-])OCC[n+]1ccsc1)OC
inactive: activity change, negative = inhibition [1] 1.14% [at 38 µM] | Potency [2] | activity, negative = inhibition [3] -15% [at 38 µM] | Potency [4] > 46 µM | Potency [5] > 46 µM | Potency [6] | Potency [7] | Potency [9] | Potency [10] | Potency [11] | outcome [12] | outcome [13] | outcome [14]

CCOC(=O)C1=C(N)n2c(s/c(=C\c3cccnc3)c2=O)=C(C(=O)OC)C1c1cccnc1 (centres undefined)
inactive: activity change, negative = inhibition [1] -8.91% | activity change, negative = inhibition [16] 23.6%

CNc1oc(-c2ccc(Cl)cc2)nc1C#N
inactive: activity change, negative = inhibition [1] -1.98% | activity change, negative = inhibition [16] 18.3% | activity, negative = inhibition [3] 5.14%

CCCN(CCc1ccccc1)[C@H]1CCc2c(O)cccc2C1
inactive: activity change, negative = inhibition [1] 9.86% [at 38 µM] | activity, negative = inhibition [3] -8.8% [at 38 µM] | Potency [4] > 46 µM | Potency [6] | Potency [17] | Potency [11] | outcome [12] | outcome [13] | outcome [14]
active: Potency [2] 12.6 µM | Potency [18] 12.6 µM | Potency [19] 0.501 µM | Potency [20] 0.501 µM | Potency [10] 2.82 µM
